Screening data: PubChem, National Center for Advancing Translational Sciences (NCATS)
GPT2 inh = blocks human glutamate pyruvate transaminase 2 | Q8TD30 | Recombinant GPT2, coupled pyruvate oxidase/HRP Amplex Red fluorescence | Potency, µM (series often up to 57.7 µM), for the others: at the top dose activity change, negative = inhibition, most hits filed as inhibitors | 100,000 tested, 0.25% active | AID 1671188; note: nearly all actives have a fitted effect of over 60% in size
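GPT2 10ng/uL, a-KG 250uM, L-Ala 2mM, HEPES pH7.5 + 0.0001% Tween; 30 min RT. Then Amplex mix (PO/HRP/ThPP), 30 min RT dark, fluorescence. AOA 50uM used as positive control.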
NIH3T3 tox = NIH 3T3 cell cytotoxicity. 94,000 tested, 4.3% active. AID 1345082. NIH 3T3 viability, CellTiter-Glo ATP luminescence, 48-72 h. Potency, µM (titrated, usually from 96.7 µM), inactives show at the top dose activity change, negative = cytotoxicity, most hits filed as inhibitors; note: nearly all actives have a fitted effect of over 55% in size
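Cytotoxicity is measured as loss of cellular ATP: NIH 3T3 cells (400/well) are exposed to compound for 48 or 72 hr at 37 °C, then CellTiter-Glo luminescence is imaged after 10 min at room temperature.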
hNpr1 antagonist = human Npr1 receptor antagonism; P16066; HEK293 hNpr1 GloSensor cGMP, ANP-stimulated luminescence; Potency, µM (series often up to 46.3 µM), for inactives: at the top dose activity change, negative = inhibition, most hits filed as inhibitors; 76,000 tested, 1.6% active; calls by dose curve; note: nearly all actives have a fitted effect of over 60% in size
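HEK293 cells stably expressing human Npr1 and cGMP GloSensor pGS-40F, loaded 2 h with 2% GloSensor reagent, given compound 30 min at room temperature. Luminescence read before and 20 min after 0.1 nM hNppA.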
HEK cytotox = cytotoxic compounds in HEK 293 cells; HEK 293 viability, ATP luminescence (CellTiter-Glo), 48-72 h; Potency, µM (highest dose often 115 µM), for inactives: at the highest dose activity change, negative = cytotoxicity, hits mostly inhibitors; 94,000 tested, 6.6% active; AID 1345083; note: nearly all actives have a fitted effect of over 60% in size
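Read-out: CellTiter-Glo ATP luminescence. Cells: HEK 293, 250 cells/well. Exposure: 48 or 72 hr, 37 degree Celsius.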
FLuc inh = blocks purified firefly luciferase enzyme activity. P08659. purified P. pyralis luciferase, luminescence, biochemical. Potency, µM (highest dose often 115 µM), hits mostly inhibitors. 76,000 tested, 2.5% active. AID 1347043; note: nearly all actives have a fitted effect of over 65% in size
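Purified 10nM P. pyralis luciferase with 10uM D-luciferin and 10uM ATP in 50mM Tris acetate pH 7.5, 10mM Mg acetate, 0.01% Tween-20, 0.05% BSA. qHTS titration; luminescence read by CCD imager.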
An asterisk follows results filed as active; i = inactive; ? = inconclusive; / = no result shown; ! = not active in a repeat; [ ] = another dose, or the depositor's remark. This is a sample that favours compounds with a hit; in the whole collection about 10% have one here. Unless noted, calls come from the whole dose curve; as a rule, active = well fitted curve in the direction sought with a large enough effect; inconclusive = small, poorly fitted or top-dose-only effect, or another doubt; inactive = no such curve, though single readings can be large; an effect the other way counts as inactive or inconclusive. % is set by controls: 0 for no effect and ±100 for the full control effect; potency is the fitted concentration of half-maximal effect.

SMILES	GPT2 inh	NIH3T3 tox	hNpr1 antagonist	HEK cytotox	FLuc inh
CN(C)c1ccc(CN2CCC3(COc4ccccc4C(=O)N3)C2)cc1 (stereo not drawn)	i	?	-3%	?	i
COc1ccc(-c2cnc3n[nH]c(-c4ccc(F)cc4C)c3n2)cn1	-9%[88.5 µM]	50µM*	-3%[70.6 µM]	50µM*	i
O=C(NC1CCN(Cc2ccc(-c3ccsc3)cc2)C1)c1ccccn1 (stereo not drawn)	i	?	/	?	/
COc1ccc(-n2nc3n(c2=O)CCN(C(=O)c2ccccc2)C3)cc1	i	-28%	/	-19%	/
CCCc1noc(-c2ccn3c(CNC(=O)c4ccc(C)c(F)c4)nnc3c2)n1	i	-20%	7%	1%	i
COc1ccc(-c2ccc3c(n2)CN(Cc2ccccc2F)C(=O)CO3)cc1OC	2%[88.5 µM]	25µM*	-16%[70.6 µM]	50µM*	i
O=C(C1CCN(Cc2ccccc2-c2cccnc2)CC1)N1CCC(c2ccccc2)CC1	-4%	45µM*	/	35µM*	/
CN(CC#N)C(=O)c1cc(-c2ccccc2C(F)(F)F)nc2c1cnn2C	/	-25%	/	-3%	/
CC(C)c1ccc(C(=O)N2CCc3[nH]nc(C(=O)NCCCc4ccccc4)c3C2)cc1	i	0%	0%	-1%	i
CCC(=O)N1CCC(Cc2noc(-c3ccncc3)n2)C1 (stereo not drawn)	i	-7%	-1%	-1%	i
CN(Cc1ccccc1)C(=O)c1ccc2c(c1)NC(C)(COc1ccccc1)CO2 (stereo not drawn)	?	50µM*	-10%[70.6 µM]	71µM*	i
COc1ccc(CNC(=O)CN2C(=O)NC3(CCCCC3)C2=O)cc1	-12%	-2%	5%	2%	i
CC(C)CCN1CCCC2(COc3ccccc3C(=O)N2)C1 (stereo not drawn)	i	?	4%[70.6 µM]	?	i
O=C(NCc1cccc(Cl)c1)C1CN(C2CCCC2)C(=O)N1 (stereo not drawn)	1%[88.5 µM]	-27%[138 µM]	/	-10%[172 µM]	/
N#Cc1ccc(C(=O)N2CCC(n3cc(-c4nc(-c5ccccc5)no4)nn3)CC2)cc1	i	?	0%	?	?
CN(C)c1ccc(C(=O)NCC2CCN(c3cc(-c4ccccc4)[nH]n3)CC2)cc1	-25%	?	-10%	?	?
O=C(NC[C@H]1OC[C@@H](N(Cc2ccccc2)Cc2ccccc2)[C@@H]1O)Nc1ccccc1	-8%[88.5 µM]	?	-13%[70.6 µM]	79µM*	i
NC(=O)[C@@H]1CN(Cc2ccccn2)C[C@H]1COc1ccccc1	?	?	4%	-16%	i
O=C(NCc1ccc(F)cc1)c1cn2cc(-c3ccc(F)cc3)sc2n1	i	?	/	?	/
O=[S+]([O-])(Nc1ccccc1)c1ccc2c(c1)OCCN(Cc1ccccn1)C2	-2%[88.5 µM]	?	-24%[70.6 µM]	71µM*	i
C[S+](=O)([O-])CCn1ncc2cc(OCc3cccc(-c4cccc(F)c4)c3)ccc21	-5%[88.5 µM]	?	40µM*	?	?
COCCOC1CCN(C(=O)c2sc(C)nc2C)CC1	-6%	3%	7%	0%	35µM*
c1ccc2cc(-c3noc([C@@H]4Cc5nc[nH]c5CN4CC4CCCCC4)n3)ccc2c1	3%[88.5 µM]	50µM*	-17%[70.6 µM]	71µM*	?
O=C(O)CCn1ncc2cc(OC3CCN(C(=O)COc4ccccc4)CC3)ccc21	-12%[88.5 µM]	50µM*	5%[70.6 µM]	i	i
O=C(COc1ccccc1)N1CCC(Cc2nc(-c3ccncc3)n[nH]2)CC1	?	-30%	2%	-5%	i
SMILES	GPT2 inh	NIH3T3 tox	hNpr1 antagonist	HEK cytotox	FLuc inh
Cc1cc(C)cc(-c2ccc(CN3CCCC3C(=O)N3CCN(Cc4ccccc4)CC3)cc2)c1 (stereo not drawn)	4%	13µM*	/	20µM*	/
COc1ccc(C(=O)NC2CCN(Cc3cccc(-c4cccc(C)c4)c3)CC2)cc1	2%	?	/	35µM*	/
COc1ccccc1-c1[nH]nc2ncc(-c3ccnc(C)c3)nc12	-1%[88.5 µM]	?	-1%[70.6 µM]	?	i
COc1ccccc1-c1[nH]nc2ncc(-c3cnn(C)c3)nc12	1%[88.5 µM]	?	3%[70.6 µM]	35µM*	i
O=C(NCc1cccs1)c1cc(-c2cccs2)c2cccn2n1	-3%	?	/	50µM*	/
Cc1ccc(NC(=O)N2CCC(OC3CCN(S(C)(=O)=O)CC3)CC2)cc1Cl	i	?	?	?	i
O=C1CC2(CCN(C(=O)c3cnc4ccccn4c3=O)C2)C(=O)N1 (stereo not drawn)	i	-23%	?	-24%	i
CN1CCOc2c(C(=O)NCCc3cnc[nH]3)cc(-c3ccccc3)cc21	-2%[88.5 µM]	79µM*	0%[70.6 µM]	?	i
Cc1ccc(-c2noc([C@@H]3Cc4nc[nH]c4CN3CC3CCCCC3)n2)cc1	0%[88.5 µM]	71µM*	1%[70.6 µM]	63µM*	?
COc1ccc(C(=O)N2CCC(c3n[nH]c(=O)n3-c3ccc(C)cc3)CC2)cn1	i	28µM*	0%	-4%	i
COc1cccc(Nc2ccnc(-c3nnc(C)n3C3CCCCC3)c2)c1	-6%[88.5 µM]	89µM*	-25%[70.6 µM]	71µM*	i
O=C(NCCCc1ccccc1)c1nc2sccn2c1-c1cccc(C(F)(F)F)c1	-10%[88.5 µM]	?	/	50µM*	/
O=C(Cc1ccc(N(Cc2cccc(F)c2)C(=O)c2ccco2)cc1)NCc1ccccc1	i	?	-23%	?	i
COc1ccc(-c2cc(C(=O)N3C[C@@H](Oc4ccccc4)C[C@H]3C(=O)NC3CC3)[nH]n2)cc1	i	-5%	4%	i	i
O=C(CCCc1ccccc1)N1CCN(C2CCN(Cc3cccnc3)C2=O)CC1 (stereo not drawn)	i	-7%	-2%	-13%	i
NC(=O)c1cccnc1N1CCC(n2cc(-c3ccccc3Cl)nn2)CC1	?	-24%	-9%	79µM*	i
